# Laboratory results: PubChem BioAssay (Tox21)
# A number with no mark means an inactive call. Records with an inconclusive call do not appear. Where a call stands in place of a potency, no number is given. Active and inactive are the calls of the source. Unless noted, calls follow the shape of the dose curve; as a rule, active = well fitted curve in the direction sought with a large enough effect in the repeat runs; inconclusive = weak or mixed curves; inactive = no such curve, though single readings can be large; an effect the other way counts as inactive or inconclusive.
# Experiments:
# [1] = target: Estrogen receptor beta (Homo sapiens) (UniProt Q92731); assay: qHTS assay to identify small molecule agonists of the estrogen receptor beta (ER-beta) signaling pathway (AID 1259377; active = well fitted activation curve with a large enough effect in the signal ratio in the repeat runs, not every such curve was filed as active; the % refers to the signal ratio)
# Chain of Estrogen receptor beta (Homo sapiens) (Q92731 whole entry, looked up): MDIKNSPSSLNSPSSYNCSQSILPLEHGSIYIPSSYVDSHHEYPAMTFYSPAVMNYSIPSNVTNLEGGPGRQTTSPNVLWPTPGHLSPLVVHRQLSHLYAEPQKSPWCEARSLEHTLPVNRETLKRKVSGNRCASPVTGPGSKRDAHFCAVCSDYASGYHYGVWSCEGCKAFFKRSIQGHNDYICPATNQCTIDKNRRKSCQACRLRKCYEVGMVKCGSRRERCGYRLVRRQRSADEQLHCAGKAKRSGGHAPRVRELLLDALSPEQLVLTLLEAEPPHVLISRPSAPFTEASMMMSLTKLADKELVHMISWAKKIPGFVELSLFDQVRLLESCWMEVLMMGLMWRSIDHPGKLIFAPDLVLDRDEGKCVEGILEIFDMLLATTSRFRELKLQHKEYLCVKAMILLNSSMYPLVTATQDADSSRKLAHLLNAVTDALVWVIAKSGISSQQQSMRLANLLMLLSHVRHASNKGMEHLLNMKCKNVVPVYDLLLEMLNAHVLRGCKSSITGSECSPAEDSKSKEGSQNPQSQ
# Method in brief: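 Beta-lactamase reporter readout: fluorescence of LiveBLAzer B/G FRET substrate after 2 h at room temperature, following 16 h compound treatment of ER-beta-UAS-bla HEK293T cells at 37C in 2% charcoal-stripped FBS medium.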
# [2] = target: Estrogen receptor beta (Homo sapiens) (UniProt Q92731); assay: qHTS assay to identify small molecule antagonists of the estrogen receptor beta (ER-beta) signaling pathway (AID 1259378; active = well fitted inhibition curve with a large enough effect in the signal ratio in the repeat runs, not every such curve was filed as active; the % refers to the signal ratio)
# Method in brief: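 Antagonist mode: compounds added to beta-lactamase reporter HEK293T ER-beta-UAS cells stimulated with E2 (1nM final), 16 hr at 37C. LiveBLAzer B/G FRET substrate, 2 hours room temperature, fluorescence read-out.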
# [3] = qHTS assay to identify small molecule agonists of the androgen receptor (AR) signaling pathway in the presence of an antagonist - cell viability counter screen (AID 1259379);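 also: MDA-kb2 human breast cancer cells carrying an MMTV luciferase reporter; series mostly up to about 92 µM; nearly all actives have a fitted effect of over 25% in size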
# Method in brief: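 Each compound was tested at 15 concentrations on MDA-kb2 cells in the presence of 3.0uM nilutamide. Viability was measured by CellTiter-Fluor fluorescence after a 16 hr incubation at 37C in a CO2-free atmosphere.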
# [4] = qHTS assay to identify small molecule agonists of the estrogen receptor beta (ER-beta) signaling pathway - cell viability counter screen (AID 1259380); also: nearly all actives have a fitted effect of over 30% in size
# Method in brief: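 Compounds dissolved in DMSO were pin-transferred onto ER-beta-UAS-bla HEK293T cells that had settled 6 hr, and exposure ran 16 hr at 37C. Following the reporter read, CellTiter-Glo luminescence after 30 min at room temperature indicated cytotoxicity.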
# [5] = qHTS assay to identify small molecule antagonists of the estrogen receptor beta (ER-beta) signaling pathway - cell viability counter screen (AID 1259382);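 also: HEK293T cells carrying ER-beta-UAS-bla reporter stimulated with estradiol; series mostly up to about 92 µM; nearly all actives have a fitted effect of over 55% in size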
# Method in brief: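 CellTiter-Glo ATP luminescence measured after the LiveBLAzer read in the same wells; ER-beta-UAS-bla HEK293T cells, 16 hr compound treatment with 1nM 17-beta-estradiol agonist at 37C, 5% CO2.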
# [6] = qHTS assay to identify small molecule agonists or antagonists of the thyroid stimulating hormone receptor (TSHR) signaling pathway - wild type cell line counter screen (AID 1259384; calls by dose curve)
# Method in brief: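 Counter screen in untransfected Hek293: compounds (15-point titration, triplicate) plus phosphodiesterase inhibitor Ro20-1724 added after 18 h plating; 30 min RT. Intracellular cAMP via competitive d2/cryptate immunoassay, 1 h incubation.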
# [7] = target: Thyrotropin receptor (Homo sapiens) (UniProt P16473); assay: qHTS assay to identify small molecule antagonists of the thyroid stimulating hormone receptor (TSHR) signaling pathway (AID 1259385; calls by dose curve; also: nearly all actives have a fitted effect of over 20% in size)
# Chain of Thyrotropin receptor (Homo sapiens) (P16473 whole entry, looked up): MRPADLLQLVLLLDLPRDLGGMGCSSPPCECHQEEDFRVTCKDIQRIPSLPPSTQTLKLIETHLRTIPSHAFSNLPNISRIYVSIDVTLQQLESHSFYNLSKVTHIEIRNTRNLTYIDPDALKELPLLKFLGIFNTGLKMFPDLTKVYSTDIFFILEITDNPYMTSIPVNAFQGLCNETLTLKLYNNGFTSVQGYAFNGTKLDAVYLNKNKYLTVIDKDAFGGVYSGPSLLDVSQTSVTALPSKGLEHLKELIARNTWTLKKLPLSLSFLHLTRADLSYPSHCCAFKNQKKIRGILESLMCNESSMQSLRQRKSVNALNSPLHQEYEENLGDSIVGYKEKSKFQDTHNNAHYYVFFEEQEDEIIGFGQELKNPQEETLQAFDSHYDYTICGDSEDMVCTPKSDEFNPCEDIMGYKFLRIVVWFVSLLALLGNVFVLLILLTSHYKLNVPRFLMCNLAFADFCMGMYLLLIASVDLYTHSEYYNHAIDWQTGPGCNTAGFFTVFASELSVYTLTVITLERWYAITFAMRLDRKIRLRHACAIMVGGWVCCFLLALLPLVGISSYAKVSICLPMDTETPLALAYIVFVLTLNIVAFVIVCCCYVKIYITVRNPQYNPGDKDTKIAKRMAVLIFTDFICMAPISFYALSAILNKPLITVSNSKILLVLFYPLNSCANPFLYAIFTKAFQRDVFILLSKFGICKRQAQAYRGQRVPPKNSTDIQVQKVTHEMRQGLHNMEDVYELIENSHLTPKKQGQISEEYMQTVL
# Method in brief: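 Antagonist mode: compound-treated TSHR-expressing HEK293 cells were stimulated with 1.5 ng/mL TSH (final) in presence of Ro20-1724 for 30 min at RT. HTRF cAMP detection after 1 h; each compound tested at 15 concentrations, triplicate.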
# [8] = qHTS assay to identify small molecule agonists of the estrogen receptor alpha (ER-alpha) signaling pathway in the presence of an antagonist - cell viability counter screen (AID 1259386);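 also: series mostly up to about 92 µM; cells exposed to compounds for 22 h at 37 °C before the viability read; nearly all actives have a fitted effect of over 30% in size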
# Method in brief: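 Using estrogen-depleted VM7Luc4E2 cells, the 15-concentration compound series was applied together with 10.0nM ICI-182,780 and incubated 22hr at 37C/5% CO2. Cell viability was then scored by CellTiter-Fluor.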
# [9] = target: Progesterone receptor (Homo sapiens) (UniProt P06401); assay: qHTS assay to identify small molecule agonists of the progesterone receptor (PR) signaling pathway (AID 1346784; calls by dose curve; also: nearly all actives have a fitted effect of over 30% in size)
# Chain of Progesterone receptor (Homo sapiens) (P06401 whole entry, looked up): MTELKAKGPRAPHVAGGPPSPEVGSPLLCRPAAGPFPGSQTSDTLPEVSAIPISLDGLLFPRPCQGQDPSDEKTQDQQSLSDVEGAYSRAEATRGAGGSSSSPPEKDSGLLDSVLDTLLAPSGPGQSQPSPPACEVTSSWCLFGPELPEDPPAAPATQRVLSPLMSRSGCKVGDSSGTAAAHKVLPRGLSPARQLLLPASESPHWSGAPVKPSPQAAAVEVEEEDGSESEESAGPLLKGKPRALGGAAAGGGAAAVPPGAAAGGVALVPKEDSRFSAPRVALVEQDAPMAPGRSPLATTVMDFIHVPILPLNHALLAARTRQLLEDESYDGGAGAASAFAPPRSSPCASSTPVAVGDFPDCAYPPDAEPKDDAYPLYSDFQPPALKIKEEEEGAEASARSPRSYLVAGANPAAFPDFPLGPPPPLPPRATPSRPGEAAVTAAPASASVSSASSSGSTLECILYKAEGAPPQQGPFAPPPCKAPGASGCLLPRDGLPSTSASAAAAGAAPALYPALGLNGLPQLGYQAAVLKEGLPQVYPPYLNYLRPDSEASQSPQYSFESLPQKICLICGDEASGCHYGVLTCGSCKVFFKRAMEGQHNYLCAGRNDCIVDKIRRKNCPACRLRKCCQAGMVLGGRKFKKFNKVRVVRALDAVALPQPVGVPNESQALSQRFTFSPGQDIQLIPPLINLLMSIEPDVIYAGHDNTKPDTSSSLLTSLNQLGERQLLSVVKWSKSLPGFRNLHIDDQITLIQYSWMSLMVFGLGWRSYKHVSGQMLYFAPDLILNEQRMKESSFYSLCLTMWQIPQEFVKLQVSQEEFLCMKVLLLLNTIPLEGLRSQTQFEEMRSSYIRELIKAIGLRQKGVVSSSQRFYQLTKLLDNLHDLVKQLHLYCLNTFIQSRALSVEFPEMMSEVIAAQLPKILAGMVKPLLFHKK
# Method in brief: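 HEK 293T PR-UAS-bla reporter cells, 2% charcoal-stripped FBS; 6 hr settle at 37C/5% CO2, compound (DMSO) 16 hr, LiveBLAzer B/G FRET substrate 2 hr RT, fluorescence intensity read.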
# [10] = target: Progesterone receptor (Homo sapiens) (UniProt P06401); assay: qHTS assay to identify small molecule antagonists of the progesterone receptor (PR) signaling pathway (AID 1346795; active = well fitted inhibition curve with a large enough effect in the signal ratio in the repeat runs, not every such curve was filed as active; the % refers to the signal ratio; also: potency is read from the fitted curve at half-maximal effect)
# Method in brief: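 Beta-lactamase reporter, HEK293T PR-UAS-bla line; 2% charcoal-stripped FBS; 6 hr pre-incubation, 37C/5% CO2. Compound + R5020 1 nM final, 16 hr. LiveBLAzer B/G FRET substrate, 2 hr RT; fluorescence intensity read.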
# [11] = qHTS assay to identify small molecule antagonists of the progesterone receptor (PR) signaling pathway - cell viability counter screen (AID 1346798); also: series mostly up to about 92 µM; nearly all actives have a fitted effect of over 50% in size
# Method in brief: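 Luminescence readout (CellTiter-Glo, 30 min, RT) of viability in PR-UAS-bla HEK293T cells exposed to compound and R5020 agonist for 16 hr at 37C, 5% CO2; run in the same wells as the beta-lactamase reporter read.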
# [12] = qHTS assay to identify small molecule agonists of the progesterone receptor (PR) signaling pathway - cell viability counter screen (AID 1346799; calls by dose curve; also: nearly all actives have a fitted effect of over 45% in size)
# Method in brief: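 HEK293T PR-UAS-bla, 3,000 cells/well, 2% charcoal-stripped FBS; 6 h settle, compound 16 h at 37C/5% CO2; LiveBLAzer 2 h RT, then CellTiter-Glo 30 min RT, luminescence read.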
# [13] = qHTS assay to identify small molecule antagonists of the TGF-beta/Smad signaling pathway - cell viability counter screen (AID 1346824); also: nearly all actives have a fitted effect of over 50% in size
# Method in brief: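 Cytotoxicity counter-screen run in the same wells as the beta-lactamase Smad reporter read: CellTiter-Glo luminescence after 30 min at room temperature. HEK 293T SBE-bla cells had 5 hr compound exposure at 37 C with TGF-beta1 (0.25 ng/mL stock).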
# [14] = qHTS assay to identify small molecule agonists of the TGF-beta/Smad signaling pathway - cell viability counter screen (AID 1346829); also: top concentration of the series differs between compounds; nearly all actives have a fitted effect of over 45% in size
# Method in brief: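 CellTiter-Glo luminescence readout; SBE-bla HEK 293T cells, overnight plating, compound 5 hr at 37 C/5% CO2, then bla substrate 2 hr RT, then CellTiter-Glo 30 min RT.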
# [15] = qHTS assay to identify small molecule agonists of the TGF-beta/Smad signaling pathway (AID 1346859; active = well fitted activation curve with a large enough effect in the signal ratio in the repeat runs, not every such curve was filed as active; the % refers to the signal ratio; also: series mostly up to about 77 µM)
# Method in brief: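 Read-out: fluorescence at 460 and 530 nm (405 nm excitation) after a 2 hr room-temperature incubation with beta-lactamase FRET substrate. SBE-bla HEK 293T cells had been treated with test compounds for 5 hr at 37 C.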
# [16] = target: Thyrotropin-releasing hormone receptor (Homo sapiens) (UniProt P34981); assay: qHTS assay to identify small molecule antagonists of the thyrotropin-releasing hormone receptor (TRHR) signaling pathway (AID 1346877; active = well fitted inhibition curve with a large enough effect in the repeat runs, not every such curve was filed as active; also: series mostly up to about 51 µM)
# Chain of Thyrotropin-releasing hormone receptor (Homo sapiens) (P34981 whole entry, looked up): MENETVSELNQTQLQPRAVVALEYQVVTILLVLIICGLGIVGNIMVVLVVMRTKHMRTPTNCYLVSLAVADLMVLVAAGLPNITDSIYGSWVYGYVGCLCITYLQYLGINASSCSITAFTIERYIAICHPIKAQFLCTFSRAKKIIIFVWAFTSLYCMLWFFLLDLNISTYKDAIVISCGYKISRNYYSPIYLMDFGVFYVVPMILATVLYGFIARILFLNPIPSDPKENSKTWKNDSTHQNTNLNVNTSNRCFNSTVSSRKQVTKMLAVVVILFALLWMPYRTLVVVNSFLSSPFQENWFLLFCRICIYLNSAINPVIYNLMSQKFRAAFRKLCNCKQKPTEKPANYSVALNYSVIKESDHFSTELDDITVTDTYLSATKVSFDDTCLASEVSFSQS
# Method in brief: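 Calcium signal in dye-loaded TRHR/HEK293 cells; compounds added 5 min before TRH (1 nM final); fluorescence monitored 3 min at 1 s steps.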
# [17] = target: Thyrotropin-releasing hormone receptor (Homo sapiens) (UniProt P34981); assay: qHTS assay to identify small molecule agonists of the thyrotropin-releasing hormone receptor (TRHR) signaling pathway (AID 1346891; calls by dose curve;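 also: HEK293 cells expressing TRHR with calcium dye readout; series mostly up to about 58 µM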)
# Method in brief: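 HEK293/TRHR cells, 1500 per well, 18 h 37 °C; Ca dye 2 h 37 °C; pin-tool compound addition (agonist mode); kinetic fluorescence 3 min, 1 s reads; 15 concentrations, triplicate.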
# [18] = Human pregnane X receptor (PXR) small molecule agonists, qHTS cell viability counter screen (AID 1346977); also: nearly all actives have a fitted effect of over 50% in size
# Method in brief: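 Fluorescence read-out (CellTiter-Fluor) of viability in PXR-Luc HepG2 cells, multiplexed with the luciferase agonist read. Compounds in DMSO added after 5hr plating; 24hr total exposure at 37C, 5% CO2.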
# [19] = target: Estrogen receptor (Homo sapiens) (UniProt P03372); assay: qHTS assay to identify small molecule agonists of the estrogen receptor alpha (ER-alpha) signaling pathway in the presence of an antagonist (AID 1259383; calls by dose curve; also: top concentration of the series differs between compounds; nearly all actives have a fitted effect of over 15% in size)
# Chain of Estrogen receptor (Homo sapiens) (P03372 whole entry, looked up): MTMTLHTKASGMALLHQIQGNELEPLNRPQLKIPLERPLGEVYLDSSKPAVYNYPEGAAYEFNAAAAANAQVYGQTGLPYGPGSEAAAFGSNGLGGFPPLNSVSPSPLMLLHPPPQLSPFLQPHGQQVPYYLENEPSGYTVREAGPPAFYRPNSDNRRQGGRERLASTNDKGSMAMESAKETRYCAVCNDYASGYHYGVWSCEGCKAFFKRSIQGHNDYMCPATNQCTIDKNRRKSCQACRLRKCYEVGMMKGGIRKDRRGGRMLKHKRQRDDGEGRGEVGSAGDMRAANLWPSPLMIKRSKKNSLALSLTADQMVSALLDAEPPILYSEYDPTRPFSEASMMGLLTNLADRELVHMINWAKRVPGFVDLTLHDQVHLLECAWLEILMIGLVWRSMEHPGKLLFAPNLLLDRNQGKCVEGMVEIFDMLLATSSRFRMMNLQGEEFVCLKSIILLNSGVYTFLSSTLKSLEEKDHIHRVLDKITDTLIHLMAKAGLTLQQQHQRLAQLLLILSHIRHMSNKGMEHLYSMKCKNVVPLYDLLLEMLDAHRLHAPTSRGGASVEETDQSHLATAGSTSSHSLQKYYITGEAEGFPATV
# Method in brief: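 Luminescent ERE-luciferase reporter, VM7Luc4E2 cells (endogenous ER-alpha); 10.0nM ICI-182,780 final; 15-point compound titration; 22hr at 37C; ONE-Glo, 30min RT.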
smiles,measurement,setting,value
CCN,Potency,[1],inactive
same,Potency,[2],inactive
same,Potency,[3],inactive
same,Potency,[4],inactive
same,Potency,[5],inactive
same,outcome,[6],inactive
same,Potency,[7],inactive
same,Potency,[8],inactive
same,Potency,[9],inactive
same,Potency,[10],inactive
same,Potency,[11],inactive
same,Potency,[12],inactive
same,Potency,[13],inactive
same,Potency,[14],inactive
same,outcome,[15],inactive
same,Potency,[16],inactive
same,Potency,[17],inactive
same,Potency,[18],inactive
ClC1=C(Cl)[C@]2(Cl)[C@@H]3[C@@H](Cl)[C@@H](Cl)C[C@@H]3[C@@]1(Cl)C2(Cl)Cl,Potency,[1],inactive
same,Potency,[2],inactive
same,Potency,[3],inactive
same,Potency,[4],inactive
same,Potency,[5],inactive
same,Potency,[19],inactive
same,Potency,[8],inactive
same,Potency,[9],inactive
same,Potency,[10],inactive
same,Potency,[11],inactive
same,Potency,[13],inactive
same,Potency,[14],inactive
same,outcome,[15],inactive
same,Potency,[16],inactive
same,Potency,[17],inactive
same,Potency,[18],inactive
Brc1c(Br)c(Br)c(Oc2c(Br)c(Br)c(Br)c(Br)c2Br)c(Br)c1Br,activation,[1],9.23% [at 19 µM]
same,"activity, negative = inhibition",[2],-4.25% [at 19 µM]
same,"activity change, negative = cytotoxicity",[3],4.12% [at 19 µM]
same,"activity change, negative = cytotoxicity",[4],-3.73% [at 19 µM]
same,"activity change, negative = cytotoxicity",[5],4.03% [at 19 µM]
same,cAMP activity change,[6],-3.73% [at 18.9 µM]
same,"activity change, negative = inhibition",[7],0.486% [at 19 µM]
same,"activity change, negative = cytotoxicity",[8],-0.0832% [at 19 µM]
same,activation,[9],-1.27% [at 19 µM]
same,"activity change, negative = inhibition",[10],0.347% [at 18.9 µM]
same,"activity change, negative = cytotoxicity",[11],-6.81% [at 18.9 µM]
same,"activity change, negative = cytotoxicity",[12],-0.672% [at 19 µM]
same,"viability change, negative = cytotoxic",[13],12.3% [at 15.8 µM]
same,activation,[15],4.57% [at 15.8 µM]
same,"activity, negative = inhibition",[16],2.65% [at 10.5 µM]
same,activation,[17],-0.444% [at 11.8 µM]
same,"activity change, negative = cytotoxicity",[18],1.58% [at 19 µM]
O=[N+]([O-])c1ccc(Oc2ccc(C(F)(F)F)cc2[N+](=O)[O-])cc1,Potency,[1],inactive
same,Potency,[2],inactive
same,Potency,[3],inactive
same,Potency,[4],inactive
same,Potency,[5],inactive
same,Potency,[19],inactive
same,outcome,[6],inactive
same,Potency,[7],inactive
same,Potency,[8],inactive
same,Potency,[9],inactive
same,Potency,[10],7.7 µM (active)
same,Potency,[13],inactive
same,Potency,[14],inactive
same,outcome,[15],inactive
same,Potency,[16],inactive
same,Potency,[17],inactive
same,Potency,[18],inactive
